Data: the supplement of paper PMC10849652
About 8,800 targets were measured; listed, in parts, are those with a hit and a random draw of the rest. About 0.5% of all pairs of compound and target were hits.

Legend:
Experiment in all cases: log2 fold change, soluble protein after heating vs DMSO (PISA); higher = thermal stabilisation; K562 lysate, 10 uM; active = over 0.2 and 3.5 SD of the protein, either way, in both replicates (recomputed)
[1] = compound: C1=CC=C(C=C1)[C@H](COC2=CC3=C(C=C2)NC(=O)N3)NC(=O)C4=CC=CN(C4=O)CC5=CC(=C(C=C5)F)F
Outline: (§1)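 The values are log-two fold changes in thermal stability compared with solvent controls and come from duplicates. They were obtained by TMTpro 16plex LC-MS/MS, with channel sums equalised, on the supernatant after 21,000xg for 90 min. That supernatant came from crude K562 extract at 1 mg/mL protein treated with 10 μM compound for 30 min, heated for 3 min across 48°C-58°C, pooled and brought to 0.5% NP-40 at 4°C.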

[2] = compound: CC1=C(SC2=C1C(=N[C@H](C3=NN=C(N32)C)CC(=O)N)C4=CC=C(C=C4)Cl)C
Outline: as §1

[3] = compound: CC1=C2C(=CC=C1)N=C(N(C2=O)C3=CC=CC=C3C)CN4C=NC5=C(N=CN=C54)N
Outline: as §1

[4] = compound: Cc1sc2c(c1C)C(c1ccc(Cl)cc1)=N[C@@H](CC(=O)OC(C)(C)C)c1nnc(C)n1-2
Outline: as §1

[5] = compound: c1ccc([C@@H]2C[C@H]2NC2CCNCC2)cc1
Outline: as §1

Measured: log2 fold change

CCDC47 (UniProt Q96A33)
Chain of UniProt Q96A33 (Q96A33 whole entry, looked up): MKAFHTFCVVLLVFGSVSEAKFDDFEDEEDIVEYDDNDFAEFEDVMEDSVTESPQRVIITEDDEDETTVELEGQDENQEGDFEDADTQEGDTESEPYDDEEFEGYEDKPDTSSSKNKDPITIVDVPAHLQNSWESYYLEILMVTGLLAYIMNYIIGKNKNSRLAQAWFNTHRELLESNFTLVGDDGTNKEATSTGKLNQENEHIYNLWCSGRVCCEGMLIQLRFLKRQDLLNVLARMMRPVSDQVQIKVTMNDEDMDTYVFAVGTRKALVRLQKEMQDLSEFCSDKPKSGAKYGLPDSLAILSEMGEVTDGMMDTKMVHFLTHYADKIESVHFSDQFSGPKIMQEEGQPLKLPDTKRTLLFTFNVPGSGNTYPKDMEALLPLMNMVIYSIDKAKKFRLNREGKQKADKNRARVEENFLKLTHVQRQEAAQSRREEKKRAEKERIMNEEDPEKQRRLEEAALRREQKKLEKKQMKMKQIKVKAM
inactive: [1] -0.043 | [2] 0.005 | [3] 0.022 | [4] 0.017 | [5] 0.018

BET1 (UniProt O15155)
Chain of UniProt O15155 (O15155 whole entry, looked up): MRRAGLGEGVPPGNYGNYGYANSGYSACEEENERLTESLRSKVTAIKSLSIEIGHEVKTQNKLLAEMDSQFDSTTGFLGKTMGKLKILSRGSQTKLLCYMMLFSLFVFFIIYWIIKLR
inactive: [1] -0.053 | [2] 0.013 | [3] 0.032 | [4] 0.038 | [5] 0.009

CAPNS1 (UniProt U3KPR7)
inactive: [1] 0.019 | [2] 0.122

CARHSP1 (UniProt Q9Y2V2)
Chain of UniProt Q9Y2V2 (Q9Y2V2 whole entry, looked up): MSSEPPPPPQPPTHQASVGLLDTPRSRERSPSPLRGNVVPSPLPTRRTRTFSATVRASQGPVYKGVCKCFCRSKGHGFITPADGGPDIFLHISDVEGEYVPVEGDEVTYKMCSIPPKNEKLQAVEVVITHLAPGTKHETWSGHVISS
inactive: [1] -0.031 | [2] 0.027 | [3] 0.019 | [4] -0.053 | [5] 0.005

CDK13 (UniProt Q14004)
Chain of UniProt Q14004 (Q14004 whole entry, looked up): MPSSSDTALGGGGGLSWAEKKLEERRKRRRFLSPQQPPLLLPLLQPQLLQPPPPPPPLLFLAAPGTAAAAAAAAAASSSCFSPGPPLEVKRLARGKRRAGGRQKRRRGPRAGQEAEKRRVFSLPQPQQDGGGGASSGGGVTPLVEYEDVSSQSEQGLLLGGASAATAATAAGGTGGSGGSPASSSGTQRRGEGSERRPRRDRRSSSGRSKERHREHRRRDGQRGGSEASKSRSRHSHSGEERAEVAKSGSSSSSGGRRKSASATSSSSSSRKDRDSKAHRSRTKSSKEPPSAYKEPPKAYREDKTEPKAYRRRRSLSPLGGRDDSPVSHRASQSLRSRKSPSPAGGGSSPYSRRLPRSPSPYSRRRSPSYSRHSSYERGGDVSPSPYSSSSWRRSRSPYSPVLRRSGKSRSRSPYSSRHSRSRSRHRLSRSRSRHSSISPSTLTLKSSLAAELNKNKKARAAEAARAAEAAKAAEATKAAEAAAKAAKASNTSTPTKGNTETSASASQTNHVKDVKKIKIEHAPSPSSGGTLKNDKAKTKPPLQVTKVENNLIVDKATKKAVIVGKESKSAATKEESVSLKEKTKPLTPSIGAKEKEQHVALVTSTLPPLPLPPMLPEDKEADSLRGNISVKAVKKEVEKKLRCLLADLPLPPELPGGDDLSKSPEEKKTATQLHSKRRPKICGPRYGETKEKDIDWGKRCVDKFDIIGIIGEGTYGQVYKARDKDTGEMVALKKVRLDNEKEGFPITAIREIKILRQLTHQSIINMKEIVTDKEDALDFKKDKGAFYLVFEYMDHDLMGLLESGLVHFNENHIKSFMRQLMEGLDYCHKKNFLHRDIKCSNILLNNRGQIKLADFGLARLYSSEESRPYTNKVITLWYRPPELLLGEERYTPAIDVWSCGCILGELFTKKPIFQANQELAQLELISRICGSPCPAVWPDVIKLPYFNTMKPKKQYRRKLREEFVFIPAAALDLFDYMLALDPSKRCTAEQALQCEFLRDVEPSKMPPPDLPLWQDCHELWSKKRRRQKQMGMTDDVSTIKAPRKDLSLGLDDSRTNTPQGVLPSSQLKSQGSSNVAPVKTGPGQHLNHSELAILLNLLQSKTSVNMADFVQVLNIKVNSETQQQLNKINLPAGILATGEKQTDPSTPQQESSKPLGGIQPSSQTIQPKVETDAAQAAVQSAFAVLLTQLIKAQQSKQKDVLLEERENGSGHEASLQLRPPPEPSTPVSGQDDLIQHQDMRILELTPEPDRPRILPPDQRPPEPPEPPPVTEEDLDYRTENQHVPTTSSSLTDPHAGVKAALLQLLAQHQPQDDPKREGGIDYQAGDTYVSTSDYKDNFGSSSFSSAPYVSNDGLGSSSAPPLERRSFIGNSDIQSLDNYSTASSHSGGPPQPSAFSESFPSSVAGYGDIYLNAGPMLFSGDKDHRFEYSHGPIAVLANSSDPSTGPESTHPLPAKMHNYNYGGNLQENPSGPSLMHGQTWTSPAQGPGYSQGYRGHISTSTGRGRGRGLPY
inactive: [1] -0.091 | [2] -0.031 | [3] -0.052 | [4] 0.049 | [5] 0.052

C18orf25 (UniProt Q96B23)
Chain of UniProt Q96B23 (Q96B23 whole entry, looked up): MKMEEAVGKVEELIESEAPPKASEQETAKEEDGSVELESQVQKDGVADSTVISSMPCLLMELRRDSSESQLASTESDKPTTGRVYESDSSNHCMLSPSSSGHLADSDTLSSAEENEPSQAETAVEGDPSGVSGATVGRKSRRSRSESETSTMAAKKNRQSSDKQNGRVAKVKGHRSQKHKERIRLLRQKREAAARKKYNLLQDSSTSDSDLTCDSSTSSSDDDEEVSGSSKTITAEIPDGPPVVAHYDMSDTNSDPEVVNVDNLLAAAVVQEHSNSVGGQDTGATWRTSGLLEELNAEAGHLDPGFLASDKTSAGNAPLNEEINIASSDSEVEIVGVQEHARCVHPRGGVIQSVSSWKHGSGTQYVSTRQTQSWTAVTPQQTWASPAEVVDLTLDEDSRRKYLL
inactive: [1] 0.013 | [2] -0.035 | [3] 0.043 | [4] 0.017 | [5] -0.033

CDK1 (UniProt P06493)
Chain of UniProt P06493 (P06493 whole entry, looked up): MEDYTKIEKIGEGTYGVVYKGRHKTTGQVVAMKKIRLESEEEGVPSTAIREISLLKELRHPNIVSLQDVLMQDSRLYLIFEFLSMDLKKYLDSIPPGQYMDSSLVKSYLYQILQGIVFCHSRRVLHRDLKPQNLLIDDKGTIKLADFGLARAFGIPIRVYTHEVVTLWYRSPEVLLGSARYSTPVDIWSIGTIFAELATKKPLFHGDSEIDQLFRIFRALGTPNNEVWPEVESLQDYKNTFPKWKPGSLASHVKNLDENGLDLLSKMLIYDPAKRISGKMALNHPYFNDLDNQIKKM
inactive: [1] 0.037 | [2] -0.009 | [3] 0.042 | [4] 0.021 | [5] 0.018

CAMLG (UniProt P49069)
Chain of UniProt P49069 (P49069 whole entry, looked up): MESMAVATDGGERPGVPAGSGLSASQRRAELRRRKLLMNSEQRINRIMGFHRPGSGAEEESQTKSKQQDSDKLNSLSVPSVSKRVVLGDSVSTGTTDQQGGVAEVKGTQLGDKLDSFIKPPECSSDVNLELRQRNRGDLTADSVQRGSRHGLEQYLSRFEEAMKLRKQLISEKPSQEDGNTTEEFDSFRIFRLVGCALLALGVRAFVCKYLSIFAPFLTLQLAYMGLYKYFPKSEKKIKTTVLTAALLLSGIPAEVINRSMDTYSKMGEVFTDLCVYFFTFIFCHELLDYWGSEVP
inactive: [1] 0.058 | [2] 0.003 | [3] 0.018 | [4] 0.05 | [5] 0.074

BOLA2 (UniProt Q9H3K6)
Chain of UniProt Q9H3K6 (Q9H3K6 whole entry, looked up): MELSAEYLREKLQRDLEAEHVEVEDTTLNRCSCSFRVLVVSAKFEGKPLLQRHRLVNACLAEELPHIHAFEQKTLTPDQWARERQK
inactive: [1] -0.052 | [2] 0.01 | [3] -0.019 | [4] 0.034 | [5] 0.078

CAMK1 (UniProt Q14012)
Chain of UniProt Q14012 (Q14012 whole entry, looked up): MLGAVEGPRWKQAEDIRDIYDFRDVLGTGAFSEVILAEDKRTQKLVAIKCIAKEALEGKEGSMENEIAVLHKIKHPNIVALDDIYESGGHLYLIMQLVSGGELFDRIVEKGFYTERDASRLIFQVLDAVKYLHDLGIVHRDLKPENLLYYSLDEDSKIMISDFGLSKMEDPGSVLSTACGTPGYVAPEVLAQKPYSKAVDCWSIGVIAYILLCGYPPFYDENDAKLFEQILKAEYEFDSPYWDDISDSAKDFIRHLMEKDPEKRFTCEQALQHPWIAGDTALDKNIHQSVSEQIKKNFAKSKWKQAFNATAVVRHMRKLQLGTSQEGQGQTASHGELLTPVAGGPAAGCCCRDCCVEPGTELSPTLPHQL
inactive: [1] 0.096 | [2] 0.014 | [3] -0.007 | [4] 0.026 | [5] -0.047
